High-throughput results (PubChem)
SW480 rereplic – DNA re-replication induction in SW480 cells; hit rate 1.8% among 340,000; SW480 DNA re-replication, Hoechst DNA content imaging, 48 h; AID 624297; Potency, µM (doses to about 46.1 µM), actives largely listed as activators; note: nearly all actives have a fitted effect of over 55% in size
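Image-based read-out: total Hoechst fluorescence of nuclei (405 nm excitation, 500-530 nm emission), with hits raising the fraction of high-intensity nuclei. SW480 colon cells incubated 48 hr with compounds at 37 C.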
KB-3-1 tox – kills parental KB-3-1 adenocarcinoma cells; KB-3-1 viability, CellTiter-Glo ATP luminescence, 72 h; Potency, µM (series often up to 46.1 µM), actives largely listed as cytotoxic; hit rate 1.4% among 400,000; AID 1347075; note: nearly all actives have a fitted effect of over 60% in size
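72 h, 37 °C compound treatment of KB-3-1 parental cells; CellTiter-Glo added, 10 min, luminescence read. Data corrected against DMSO-only plates and normalized before curve fitting.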
KCNH2 3.1 inh – inhibitors of human KCNH2 3.1 potassium channel isoform; activity change, % (tested at about 1.8 µM); U2OS KCNH2 3.1, thallium flux FluxOr; hits give low values; hit rate 0.95% among 340,000;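 active = maximum activity change below -70%; inconclusive = maximum activity change from -70% to -50%; inactive = maximum activity change above -50%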;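 note: thallium influx rate constant from kinetic fluorescence after stimulation buffer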
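Thallium flux via FluxOr fluorescence (Red40 quencher, 45 min loading) in U2OS cells virally expressing the KCNH2 3.1 isoform (1.77 x 10^8 /mL virus, overnight at 37 C). Rate constants from 2-min kinetic reads post-stimulation, normalised to positive and negative controls.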
hERG WT inh – blocks the wildtype human KCNH2 potassium channel | Q12809 | U2OS, BacMam KCNH2, thallium flux FluxOr; hits give low values | activity change, % at 1.84 µM | hit rate 0.37% among 340,000 | AID 720551;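 active = maximum activity change below -70%; inconclusive = maximum activity change between -70% and -50%; inactive = maximum activity change above -50%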
Target sequence (Q12809 whole entry, looked up): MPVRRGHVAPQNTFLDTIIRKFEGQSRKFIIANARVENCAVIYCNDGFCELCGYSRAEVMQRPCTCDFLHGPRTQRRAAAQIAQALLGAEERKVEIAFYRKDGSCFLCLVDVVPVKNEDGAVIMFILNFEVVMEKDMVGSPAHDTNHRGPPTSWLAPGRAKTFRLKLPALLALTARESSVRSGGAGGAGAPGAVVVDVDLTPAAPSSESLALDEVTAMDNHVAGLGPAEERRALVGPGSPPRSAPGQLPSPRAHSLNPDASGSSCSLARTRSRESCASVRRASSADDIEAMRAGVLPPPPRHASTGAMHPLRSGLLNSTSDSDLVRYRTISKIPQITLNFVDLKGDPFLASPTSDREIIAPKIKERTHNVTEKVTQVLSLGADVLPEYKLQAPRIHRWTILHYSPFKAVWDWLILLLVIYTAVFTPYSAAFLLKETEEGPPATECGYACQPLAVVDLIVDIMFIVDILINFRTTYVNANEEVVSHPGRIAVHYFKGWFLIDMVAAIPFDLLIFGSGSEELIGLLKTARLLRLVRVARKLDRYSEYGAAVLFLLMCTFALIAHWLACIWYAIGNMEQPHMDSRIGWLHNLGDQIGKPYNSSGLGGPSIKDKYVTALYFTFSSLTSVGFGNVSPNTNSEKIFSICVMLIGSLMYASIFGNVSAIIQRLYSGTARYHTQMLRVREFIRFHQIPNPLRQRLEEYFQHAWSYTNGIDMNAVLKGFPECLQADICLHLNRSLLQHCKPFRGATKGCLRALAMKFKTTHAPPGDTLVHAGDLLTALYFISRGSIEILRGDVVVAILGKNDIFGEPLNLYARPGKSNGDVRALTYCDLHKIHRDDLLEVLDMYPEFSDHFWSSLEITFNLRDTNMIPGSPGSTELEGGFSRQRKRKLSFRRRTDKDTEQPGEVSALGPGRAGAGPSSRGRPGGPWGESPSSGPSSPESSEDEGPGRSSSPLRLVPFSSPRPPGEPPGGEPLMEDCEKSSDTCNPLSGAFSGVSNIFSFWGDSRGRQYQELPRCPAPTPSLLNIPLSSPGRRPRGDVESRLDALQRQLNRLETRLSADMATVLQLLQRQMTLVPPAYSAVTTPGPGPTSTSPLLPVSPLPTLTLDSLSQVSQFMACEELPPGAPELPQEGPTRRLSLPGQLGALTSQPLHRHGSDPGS
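U2OS cells were transduced with wild-type KCNH2 virus (2.03 x 10^8 / mL) for 4 h at room temperature, then cultured overnight at 37 C. Thallium flux was read with FluxOr dye. Rate constants were normalized to DMSO controls.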
KB-V1 cytotox – kills drug-selected multidrug resistant KB-V1 cells. KB-V1 MDR cells viability, CellTiter-Glo, 72 h. Potency, µM (doses to about 46.1 µM), hits mostly cytotoxic. hit rate 3.4% among 400,000. AID 1347076; note: nearly all actives have a fitted effect of over 60% in size
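KB-V1 MDR subline cells in DMEM (phenol-red free, 10% FBS) exposed to compounds in qHTS concentration series for 72 h at 37 degrees C. Viability read by CellTiter-Glo luminescence; concentration-effect curves fitted after normalization and correction.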
MCF10A rereplic – DNA re-replication induction in MCF 10a cells. MCF 10A DNA re-replication, Hoechst nuclear intensity, 48 h. Potency, µM (doses to about 46.1 µM), hits mostly activators. hit rate 2.9% among 350,000; note: nearly all actives have a fitted effect of over 50% in size
Each line names hits and unclear results; the compound was inactive in the other large screens; ! = a repeat was not active. Most compounds without a hit are left out; they make up all but 7.6% or so of the library. Unless noted, calls come from the whole dose curve; as a rule, active = well fitted curve in the direction sought with a large enough effect; inconclusive = small, poorly fitted or top-dose-only effect, or another doubt; inactive = no such curve, though single readings can be large; an effect the other way counts as inactive or inconclusive.

O=C(Nc1ccc(-c2nc3ncccc3o2)cc1)c1ccco1	SW480 rereplic inconclusive, KCNH2 3.1 inh -81, MCF10A rereplic inconclusive
CC1CC(C)CN(S(=O)(=O)c2ccc(NC(=O)c3ccc(=O)[nH]c3)cc2)C1 (configuration not stated)	SW480 rereplic inconclusive, KB-3-1 tox 4.61µM, MCF10A rereplic 5.8µM
COC(=O)c1ccc(COc2ccccc2/C=N/O)o1	SW480 rereplic 1.8µM
COC(=O)c1ccc(COC(=O)C(NC(=O)Cc2ccccc2)C(C)C)cc1 (configuration not stated)	SW480 rereplic inconclusive
COc1ccccc1C(C[N+](=O)[O-])c1c(N)n(C)c(=O)n(C)c1=O (configuration not stated)	SW480 rereplic inconclusive, KB-3-1 tox inconclusive, KB-V1 cytotox 7.3µM, MCF10A rereplic inconclusive
Cn1c(=O)c2cc(NC(=O)OCCF)ccc2n1Cc1cccc(C(F)(F)F)c1	none (no result: SW480 rereplic, KCNH2 3.1 inh, hERG WT inh, MCF10A rereplic)
COc1ccc(CN2C(=O)C(C)Nc3ncnc(N4CCc5ccccc5C4)c32)cc1 (configuration not stated)	KB-3-1 tox 2.3µM, KB-V1 cytotox inconclusive (no result: SW480 rereplic, KCNH2 3.1 inh, hERG WT inh, MCF10A rereplic)
Cc1cc(/C=C/C#N)cc(C)c1Nc1nc(Nc2ccc3n[nH]nc3c2)c2[nH]cnc2n1	none (no result: SW480 rereplic, KCNH2 3.1 inh, hERG WT inh, MCF10A rereplic)
CSCCC(NS(=O)(=O)c1ccc2ccccc2c1)C(=O)OCC(=O)c1ccc(C(C)C)cc1 (configuration not stated)	SW480 rereplic inconclusive, KB-V1 cytotox 18µM
CCOC(=O)Cn1c(S(=O)(=O)Cc2cccc(F)c2)nc(-c2ccccc2)c1-c1ccccc1	SW480 rereplic inconclusive, KB-V1 cytotox 21µM, MCF10A rereplic inconclusive
O=C(CSc1ccc2c(c1)OCCO2)NCCc1ccc(Cl)cc1Cl	KB-V1 cytotox 18.4µM
CC(=O)Nc1ccc(SCC(=O)NC(=O)c2ccccc2Br)cc1	none
CCCCC(=O)O[C@]1(C(=O)CO)[C@H](C)C[C@H]2[C@@H]3CCC4=CC(=O)C=C[C@]4(C)[C@@]3(F)[C@@H](O)C[C@@]21C	none (no result: KB-3-1 tox, KCNH2 3.1 inh, hERG WT inh, KB-V1 cytotox)
O=C1CCN(S(=O)(=O)c2ccc(Cl)cc2)CCN1	none
Cn1c(=O)n(-c2ccc(C(C)(C)C#N)cc2)c2c3cc(-c4cnc5ccccc5c4)ccc3ncc21	KB-3-1 tox inconclusive (no result: SW480 rereplic, KCNH2 3.1 inh, hERG WT inh, MCF10A rereplic)
O=C(Cc1ccccc1[N+](=O)[O-])N/N=C/c1cccnc1	KB-V1 cytotox inconclusive
CCOc1ccc(S(=O)(=O)N2CC(=O)Nc3ccccc32)cc1	SW480 rereplic 15µM, KB-3-1 tox inconclusive, KB-V1 cytotox inconclusive, MCF10A rereplic inconclusive
CC(NC(=O)c1ccccc1NC(=O)CN1CCc2ccccc2C1)c1ccccc1 (configuration not stated)	SW480 rereplic inconclusive, KB-3-1 tox inconclusive, KB-V1 cytotox 18µM, MCF10A rereplic 26µM
CCn1c(=N)c(S(=O)(=O)c2ccccc2)cc2c(=O)n3ccccc3nc21	MCF10A rereplic 6.5µM
COc1ccc(Cc2nnc(SCC(=O)NC(C)c3ccccc3)o2)cc1 (configuration not stated)	KB-V1 cytotox 20.6µM
CCOC(=O)c1c(N/N=C/c2cccnc2)n[nH]c1C	SW480 rereplic inconclusive, KB-3-1 tox 9.2µM, KB-V1 cytotox 5.8µM, MCF10A rereplic inconclusive
Cc1cc(CN2CCN(CC(=O)Nc3cc(Cl)ccc3-n3cncn3)CC2)no1	SW480 rereplic inconclusive
Brc1ccc(/C=N/Nc2ccc3ccccc3n2)cc1	MCF10A rereplic inconclusive
COc1ccc(-c2cc(C(F)(F)F)n3nc(C(=O)Nc4c(C)n(C)n(-c5ccccc5)c4=O)cc3n2)cc1	KB-3-1 tox inconclusive, MCF10A rereplic 18µM
Cc1cc(C)cc(C(=O)NCC(=O)OCC(=O)NC2CCCc3ccccc32)c1 (configuration not stated)	none
CCOc1ccc2[nH]c(C(=O)N/N=C/c3ccc(OC)cc3)cc2c1	SW480 rereplic 1.2µM, KB-3-1 tox 1.5µM, KB-V1 cytotox inconclusive, MCF10A rereplic inconclusive
CNc1cc2c(cc1S(=O)(=O)Nc1ccc(C)c(C)c1)CCC(=O)N2	none (no result: SW480 rereplic, KCNH2 3.1 inh, hERG WT inh, MCF10A rereplic)
O=C(Nc1ccccc1Cl)c1ccc(-c2ccccn2)s1	none
Cc1occc1-c1nnc(SCC(=O)c2ccc(F)cc2)o1	KB-V1 cytotox inconclusive
CCOc1ccccc1C=C1SC(=S)NC1=O	MCF10A rereplic 18µM
CCOC(=O)c1cc2c(c(-c3cccc(-c4cc5ccccc5o4)c3)n1)[C@@H](CCO)N(S(=O)C(C)(C)C)C2 (some centres not stated)	none (no result: SW480 rereplic, KCNH2 3.1 inh, hERG WT inh, MCF10A rereplic)
COCc1cc(C)nc2sc(C(=O)Nc3ccccc3C)c(N)c12	MCF10A rereplic inconclusive
CCCCNc1ccc(/C=C2\C=Cc3ccccc32)cc1	KB-3-1 tox inconclusive (no result: SW480 rereplic, KCNH2 3.1 inh, hERG WT inh, MCF10A rereplic)
CCN(C[C@H]1N[C@@](CC)(C(=O)OC)[C@H]2C(=O)N(Cc3ccccc3)C(=O)[C@@H]12)C(C)=O	none
CCCSc1nnc(CSc2ncccn2)n1C	none
COc1cc(OC)c(C(=O)OCC(=O)NC2CCCCCCC2)cc1OC	KB-3-1 tox inconclusive, KB-V1 cytotox 8.2µM
COC(=O)c1c(NC(=O)/C=C/C(=O)O)sc(C)c1-c1ccc(C)c(C)c1	SW480 rereplic inconclusive, KB-3-1 tox inconclusive, MCF10A rereplic 16µM
COc1ccc(-c2nc(NC(=O)C3CC(=O)N(c4ccc5c(c4)OCCO5)C3)sc2C)cc1 (configuration not stated)	SW480 rereplic 4.1µM, KB-3-1 tox 13µM!, KB-V1 cytotox inconclusive, MCF10A rereplic 3.3µM
COc1ccc(C)cc1NC(=O)c1nn(-c2ccccc2)cc1OC	KB-3-1 tox inconclusive, KB-V1 cytotox inconclusive, MCF10A rereplic 23.1µM
N#CC1=C(N)Oc2cc3ccccc3cc2C1c1cccnc1 (configuration not stated)	SW480 rereplic 18µM, KB-3-1 tox 5.8µM, KB-V1 cytotox inconclusive, MCF10A rereplic 7.1µM
O=C(Cn1nnc(-c2ccc(CN3CCOCC3)cc2)n1)Nc1nc(-c2ccccc2)cs1	KB-V1 cytotox 18µM
COc1cc(-c2nc(-c3ccccc3)c(-c3cccs3)[nH]2)cc(OC)c1O	KB-3-1 tox inconclusive, KB-V1 cytotox 21µM, MCF10A rereplic inconclusive
O=C(NCc1ccco1)C1CCCN1C(=O)Nc1ccc(Cl)cc1 (configuration not stated)	none (no result: hERG WT inh)
O=C(Cc1ccccc1)Nc1nc(-c2ccc(F)c(F)c2)cs1	none
COCCn1c(SCC(=O)c2c(N)n(C3CC3)c(=O)[nH]c2=O)nc2ccccc21	SW480 rereplic inconclusive
CCC(O)(CC)C(=O)NN(C(=O)CCl)c1ccccc1	SW480 rereplic inconclusive, KB-3-1 tox inconclusive
Cc1ccc(Nc2ncccc2C(=O)NCc2cccs2)c(C)c1	MCF10A rereplic inconclusive (no result: KCNH2 3.1 inh)
CCOC(=O)c1ccc(N2C(=O)c3n[nH]c(-c4cccs4)c3C2c2ccc(OC)cc2OC)cc1 (configuration not stated)	KB-3-1 tox inconclusive, KB-V1 cytotox 26µM (no result: SW480 rereplic, KCNH2 3.1 inh, hERG WT inh, MCF10A rereplic)
Cc1ccc(-c2csc(NC(=O)CN3CC(C)OC(C)C3)n2)cc1 (configuration not stated)	SW480 rereplic inconclusive, KB-3-1 tox 23µM, KB-V1 cytotox inconclusive, MCF10A rereplic 18µM
COc1cccc(N2CCN(c3ncnc4c3cnn4-c3ccc(C)cc3C)CC2)c1	KB-3-1 tox 10µM, KB-V1 cytotox inconclusive, MCF10A rereplic 6.5µM
O=C(NCc1ccco1)c1ccc(-c2ccc(F)c(F)c2)c2ccoc12	none (no result: SW480 rereplic, KCNH2 3.1 inh, hERG WT inh, MCF10A rereplic)
O=C(NCc1ccc(OC(F)(F)F)cc1)c1cccc2c1C(=O)c1ccc(N3CCC(Cc4ccccc4)CC3)cc1S2(=O)=O	MCF10A rereplic 5.8µM (no result: KCNH2 3.1 inh, hERG WT inh)
O=C1c2ccccc2C(c2nnnn2-c2ccc3c(c2)OCCO3)N1Cc1cccnc1 (configuration not stated)	none (no result: SW480 rereplic, KCNH2 3.1 inh, hERG WT inh, MCF10A rereplic)
COC(=O)[C@@]12C[C@@H](CC(=O)NCCCCc3ccccc3)C(=O)N(Cc3ccco3)C1=CCC(C)(C)C2	KB-V1 cytotox inconclusive (no result: SW480 rereplic, KCNH2 3.1 inh, hERG WT inh, MCF10A rereplic)
